PubChem BioAssay
Unmarked numbers belong to inactive results. Activity calls are given as the source filed them.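 How the source made its calls: active means inhibition at or above 50% relative to wild type and mutant plate controls; inactive means inhibition below 50%.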

Assay: loss of swimming-algae plug formation – whole organism, Chlamydomonas reinhardtii, WT vs cilia-less mutant, absorbance, 96-well, primary screen (AID 463189);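 further: 0% = wild type cc124 cells in DMSO and 100% = ciliumless bld1 mutant cells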
Conditions: Chlamydomonas reinhardtii gravitaxis, OD600 absorbance, 2 days; at 10 µM; stronger effect = higher value

With CSc1nc(N)nc(SCC(=O)OC(C)C)c1C#N the inhibition was 72.2% (active).
For Fc1ccc2[nH]c3c(N4CCN(C5CCCCC5)CC4)ncnc3c2c1, the inhibition was 128% (active).

First: CCOC(=O)c1c(CNCCN(CC)CC)n(C)c2cc(Br)c(OC)cc12
Second: COc1ccc(/C(O)=C2/C(=O)C(=O)N(CCCN(C)C)C2c2ccccc2)cc1OC (stereo not drawn)
The inhibition of the first is higher: 28.1% for the first, -0.889% for the second.

Compared with Nc1nnc(CSc2ccc(Cl)cc2)s1, Cc1[nH]c2ccc3c(ncn3CCC#N)c2c1C is higher in inhibition: 6.7% for the first, 11.7% for the second.

Compared with COC(=O)C(NC(C)=O)(Nc1ccccc1)C(=O)OC, CN(C)C/C(Cl)=C(\Cl)c1ccccc1 is higher in inhibition: 2.12% for the first, 10.7% for the second.
